Screening data: PubChem, several laboratories
LANA-H2A inh: blockers of LANA interaction with H2A/H2B – biochemical, FP readout, HTS, primary screen | Protein LANA1 (Human herpesvirus 8 type P (isolate GK18)), Q9QR71 | hit rate 0.6% among 320,000 | cell-free LANA-H2A/H2B peptide, fluorescence polarization | inhibition, % (concentration not given with the values); in the data active = inhibition mostly above about 10%, no sharp cut-off; inactive = mostly below about 6.7%
HIF act: HIF pathway transcriptional activators, primary screen, cell-based, U2OS HRE-luciferase, luminescence; U2OS HRE-luciferase reporter; normalized: DMSO 0%, desferrioxamine 100%; activation, % at 7.5 µM (by protocol); hit rate 0.32% among 300,000; AID 1910, 2009;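 active = mean activation of at least 10% of the iron chelator positive control signal, with at least half of replicates also reaching 10%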
HDAC3 inh: HDAC3 deacetylase inhibitors, primary screen, biochemical, fluorescence, cell-free homogeneous | recombinant HDAC3, fluorogenic peptide/trypsin coupled | inhibition, % at 8.3 µM | hit rate 0.15% among 320,000 | AID 2718, 2010; in the data active = inhibition above about 26%, passing the limit was not always enough
Target sequence (O15379 whole entry, looked up): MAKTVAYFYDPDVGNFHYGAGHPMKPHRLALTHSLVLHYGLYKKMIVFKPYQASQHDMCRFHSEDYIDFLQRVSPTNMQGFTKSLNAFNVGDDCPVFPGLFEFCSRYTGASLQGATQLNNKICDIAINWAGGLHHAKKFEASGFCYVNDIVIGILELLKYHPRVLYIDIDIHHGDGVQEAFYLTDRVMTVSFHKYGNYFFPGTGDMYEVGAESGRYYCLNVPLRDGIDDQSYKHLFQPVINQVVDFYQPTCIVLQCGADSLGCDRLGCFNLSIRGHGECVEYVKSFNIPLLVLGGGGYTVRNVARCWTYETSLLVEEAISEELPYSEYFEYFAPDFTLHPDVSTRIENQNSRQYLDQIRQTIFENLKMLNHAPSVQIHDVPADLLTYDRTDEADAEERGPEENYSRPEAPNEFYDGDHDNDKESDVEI
CR mimetic SO: reduction of superoxide in aged yeast, primary screen, HTS. AID 2690, 2010. S. cerevisiae aged cells, superoxide DHE fluorescence; stronger effect = lower value. superoxide response (% of plate mean), % at 10 µM. hit rate 0.18% among 330,000;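 active = superoxide response under a set limit, about three screen SD below normal, cut at about 65% in these data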;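 note: yeast aged for seven days with compound at 30 °C before DHE staining; 100% = average MFI of all compound-treated wells on the plate with controls excluded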
CR mimetic CP: superoxide lowering in aged yeast cells, confirmation, cherry picked compounds; shares compounds with CR mimetic SO; hit rate 1% among 850; AID 434994, 2010; S. cerevisiae aging, superoxide DHE fluorescence; stronger effect = lower value; superoxide response (% of plate), % at 10 µM;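 active = superoxide signal below 65% of the plate average of sample wells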;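 note: cells aged with compound for 7 days at 30 degrees C before staining; 100% equals mean DHE fluorescence of all compound wells on the plate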
DHE fluor count: DHE quenching or ROS scavenging interference in aged yeast, artefact control for yeast caloric restriction mimetic project, S. cerevisiae BY4741, flow cytometry | shares compounds with CR mimetic SO | DHE fluorescence; stronger effect = lower value | fluorescence response, % at 10 µM | 850 tested, under 10 active | AID 435000, 2010;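 active = fluorescence response below 15%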;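 note: percent of the mean fluorescence averaged over all compound wells on the plate; lower means stronger quenching of DHE signal or ROS scavenging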
Starred values were filed as active, the others as inactive; . = not tested or not shown. Sampled rows, rich in hits. Any-hit rate of the full collection: about 1.2%.

SMILES | LANA-H2A inh | HIF act | HDAC3 inh | CR mimetic SO | CR mimetic CP | DHE fluor count
FC(F)(F)c1ccc2c(c1)[nH]c(=S)n2C1CC1 | -1.3 | -0.9 | -3.5 | 139.7 | . | .
O=C(Nc1ccc(F)cc1)C(=O)c1c(O)[nH]c2ccc([N+](=O)[O-])cc12 | 0.4 | 0.8 | 1.8 | 64.4* | 86.8 | 101.2
Nn1c(SCC(=O)Nc2ccc3c(c2)OCCO3)nnc1-c1ccccn1 | -1.3 | -0.6 | -6.0 | 54.3* | 103.6 | 93.2
CC(=O)Nc1ccc(NS(=O)(=O)c2ccccc2)cc1 | -4.4 | -0.2 | -1.0 | 97.3 | 104.1 | 88.3
O=C1/C(=C/c2cccnc2)CCC/C1=C\c1cccnc1 | . | . | 7.5 | 64.6* | 103.8 | 87.2
CCN1C(=O)/C(=C2\SC(N3CCOCC3)=NC2=O)c2ccccc21 | . | -8.0 | . | . | . | .
Cc1csc(Nc2ccccc2C(F)(F)F)n1 | 1.1 | 0.6 | 11.7 | 64.3* | 108.1 | 100.8
CCOc1cccc(/C=C/c2ccc3cccc(O)c3n2)c1OC | -9.5 | -10.3 | -8.1 | 41.6* | 101.4 | 94.5
CCn1c(SCC(=O)Nc2nc(C)cs2)nnc1-c1ccco1 | -0.9 | 0.0 | 9.8 | 110.5 | . | .
CCCCOC(=O)c1ccc(NC(=O)CN2C(=O)NC3(CCCCCC3)C2=O)cc1 | -7.6 | . | 16.0 | 87.6 | . | .
CC(C#N)Sc1ccc(S(=O)(=O)N(C)C2CCCCC2)cn1 (stereo unspecified) | -2.2 | . | -3.5 | 103.5 | . | .
COc1cc(/C=C/C(=O)O)ccc1OCc1ccccc1C#N | -3.1 | -0.2 | -5.8 | 93.0 | . | .
O=C(COC(=O)c1cc(S(=O)(=O)N2CCOCC2)cs1)c1ccccc1 | 1.3 | 0.2 | 1.6 | 64.5* | 108.5 | 111.9
COc1ccc(CNC(=O)c2cc(=O)c3cc(C)ccc3o2)cc1 | -5.7 | 0.2 | 5.1 | 83.4 | . | .
O=C(Oc1ccc(C(=S)N2CCCCC2)cc1)c1ccccc1F | -1.2 | -0.1 | -5.9 | 93.2 | . | .
CC1C(=O)N(Cc2ccccc2F)c2ccccc2N1C(=O)c1c(F)cccc1F (stereo unspecified) | -1.7 | -8.8 | -9.1 | 65.3* | 92.2 | 98.5
O=c1cc(O)c2c(=O)n(C3CCCCC3)c3ccccc3c2o1 | 4.8 | -0.1 | 2.6 | 98.0 | 90.0 | 91.4
COc1ccc(N2CCN(C(=O)c3ccc(C)c(Cl)c3)CC2)cc1 | -0.5 | -0.1 | 3.2 | 83.0 | 93.6 | 99.3
COc1cc(SC)ccc1C(=O)N1CCCCCC1 | 3.0 | -0.3 | -4.1 | 107.7 | . | .
CC(=O)c1ccc(N2CCN(C(=O)c3ccc(Br)cc3)CC2)c(F)c1 | -5.9 | -0.3 | -3.2 | 87.8 | 89.7 | 109.1
Cc1cc(C)c(NC(=O)CN2CCN(c3ccccn3)CC2)c(C)c1 | 6.5 | -0.6 | -5.4 | 98.9 | 104.9 | 100.6
CCCCOC(=O)CSc1nnc(-c2ccc(Cl)cc2Cl)o1 | -6.9 | 0.0 | 6.1 | 105.4 | . | .
COC(=O)c1ccc(NC(=O)CN2CCN(c3ccccn3)CC2)cc1 | -1.8 | -0.4 | -10.3 | 93.7 | 123.3 | 110.3
Oc1ccc(N=Nc2cccc(Cl)c2)cc1C=Nc1ccc(N2CCOCC2)cc1 | . | 7.3 | . | . | . | .
CC1(C)CC(=O)C=C(Nc2ccc(F)c(Cl)c2)C1 | -3.2 | -40.7 | 3.2 | 62.2* | 98.9 | 94.6
SMILES | LANA-H2A inh | HIF act | HDAC3 inh | CR mimetic SO | CR mimetic CP | DHE fluor count
CC(Sc1nnc(C(C)Oc2ccccc2F)o1)C(=O)NCc1ccc2c(c1)OCO2 (stereo unspecified) | -9.1 | . | 11.0 | 90.2 | . | .
COc1cc(SC)ccc1C(=O)N1CCN(c2ccc(O)cc2)CC1 | 1.2 | 2.0 | 6.5 | 85.8 | 100.1 | 93.7
CCOC(=O)N1CCN(c2ccc(C(=O)CC)cc2F)CC1 | 1.1 | 0.1 | 0.3 | 110.6 | . | .
O=C(CN1CCN(c2ccccn2)CC1)NC1CCCC1 | 4.8 | -1.3 | -2.8 | 95.3 | . | .
O=C1CCC/C(=N/NC(=O)C2CCN(S(=O)(=O)c3cccs3)CC2)C1 | 5.7 | -0.2 | 2.7 | 73.3 | . | .
CC(=O)Oc1ccc(Nc2ccccc2)cc1 | -2.4 | 0.3 | -1.5 | 50.1* | 94.1 | 101.9
O=C(/C=C/c1ccccc1)C1=C(O)C(=O)N(CCO)C1c1ccc2c(c1)OCO2 (stereo unspecified) | -2.3 | -0.6 | 6.4 | 96.5 | . | .
COc1ccccc1CNC(=O)CN(C)CC(=O)Nc1ccccc1Br | 0.1 | . | -5.8 | 89.7 | . | .
O=C1CC(N2CCN(S(=O)(=O)c3ccccc3F)CC2)C(=O)N1c1ccc(F)cc1F (stereo unspecified) | 0.0 | . | 1.1 | 65.5* | 108.5 | 89.3
CCOC(=O)c1cc(=O)n(Cc2ccccc2C)c2ccccc12 | 2.7 | 0.0 | -1.1 | 61.0* | 97.9 | 94.2
COc1ccc(-n2c(C)cc(C(=O)CN3CCC(C)CC3)c2C)cc1 | -0.8 | 0.8 | 1.4 | 65.5* | 104.3 | 89.2
CCN1CCCc2cc(CN(CCN3CCOCC3)C(=S)Nc3ccccc3C)ccc21 | -8.2 | -0.1 | -5.1 | 61.0* | 104.7 | 101.1
CC(C)COC(=O)/C(C#N)=C/c1c[nH]c2ccccc12 | -0.5 | 1.2 | 0.9 | 83.8 | . | .
C[C@@]12C(=O)N(CCO)CC(=O)N1[C@H](/C=C/c1ccccc1)[C@@H]1C(=O)N(c3ccccc3)C(=O)[C@@H]12 | 2.0 | 0.4 | -2.6 | 100.2 | . | .
Clc1nc2nc3n(c2nc1Cl)CCC3 | 2.2 | -0.5 | -1.8 | 105.7 | . | .
CCC(=O)c1ccc(N2CCN(C(=O)c3ccccc3)CC2)c(F)c1 | -7.3 | 0.0 | 2.3 | 85.5 | 106.2 | 96.2
Cc1cccc(N2CCN(C(=O)CC(NC(=O)c3ccccc3)c3ccccc3)CC2C)c1 (stereo unspecified) | -9.6 | -0.2 | 2.0 | 53.8* | 84.2 | 90.7
COc1ccc(N2CCN(C(=O)c3ccc(Cl)c(S(=O)(=O)N4CCCC4)c3)CC2)cc1 | 2.9 | -0.4 | -0.2 | 112.5 | . | .
CCOc1ccc(N=Nc2c(=O)[nH]n3c(C)cc(C)nc23)cc1 | 0.3 | -0.3 | 2.1 | 52.4* | 99.7 | 110.4
O=C1CCCN1S(=O)(=O)c1ccccc1 | 0.8 | 0.1 | 8.9 | 91.5 | 115.0 | 107.5
CCOc1cccc(/C=C/c2ccc3cccc(O)c3n2)c1O | -4.5 | 5.6 | 3.2 | 120.7 | . | .
Cc1ccc(C)c(N2CCN(C(=O)c3ccccc3Br)CC2)c1 | -0.5 | -0.5 | -4.5 | 107.6 | 100.9 | 105.4
Cc1cc(C(=O)COC(=O)C2=COCCO2)c(C)n1-c1ccccc1 | 0.5 | . | -4.2 | 94.6 | . | .
